Compound activity deposited in PubChem by National Center for Advancing Translational Sciences (NCATS).
DRV1 agonist: GPR32 (DRV1) agonism, beta-arrestin recruitment. O75388. CHO-K1 GPR32 beta-arrestin PathHunter luminescence, 90 min; zero percent set by DMSO-only wells. activation, % at 76.9 µM. 48,000 tested, 2.5% active;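 active = activation of at least 60% and not above a set upper limit, about 1 call in 100 departs from these limits; inconclusive = activation of 40% to 60%, or above that upper limit; inactive = activation under 40%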; note: 0% is about no effect
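Using DMSO wells as EC0, agonist-induced signal was taken as chemiluminescence from beta-Gal reconstituted upon beta-arrestin recruitment to GPR32 in CHO-K1 cells after 90 min compound treatment.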
GALC G270D up: enhancers of human galactocerebrosidase G270D mutant activity in cells; P54803; 145M-Twi-hGALC-G270D cells (Twitcher mouse brain line with human GALC G270D), HMU-beta-Gal fluorescence, 48 h; Potency, µM (top dose mostly 57.5 µM), actives largely listed as activators; 45,000 tested, 0.1% active; AID 1159614; note: potency is the fitted concentration of half-maximal effect; 0% is about no effect; nearly all actives have a fitted effect of over 65% in size
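Live 145M-Twi cells (Twitcher mouse brain-derived, GALC-null) stably expressing human GALC-G270D, with a wild-type GALC line, were compound-treated. Residual GALC activity was then read as fluorescence from 0.1 mM final HMU-β-gal at pH 5.2; higher signal means activation.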
NTMT1 inh: blocks human N-terminal methyltransferase 1 activity; Q9BV86; NTMT1 MTase-Glo SAH luminescence, purified enzyme; Potency, µM (doses to about 114 µM), for inactives: top-dose activity change, negative = inhibition, hits mostly inhibitors; 59,000 tested, 2.5% active;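 note: potency is the fitted concentration of half-maximal effect; plate controls were DMSO vehicle for no effect and no enzyme for full effect; nearly all actives have a fitted effect of over 65% in size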
Target sequence (Q9BV86 whole entry, looked up): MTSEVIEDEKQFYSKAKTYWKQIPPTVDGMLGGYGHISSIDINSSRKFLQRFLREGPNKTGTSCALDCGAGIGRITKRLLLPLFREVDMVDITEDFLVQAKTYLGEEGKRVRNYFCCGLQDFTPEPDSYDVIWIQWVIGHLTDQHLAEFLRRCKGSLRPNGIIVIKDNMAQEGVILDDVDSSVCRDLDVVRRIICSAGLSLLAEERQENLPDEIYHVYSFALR
p53null 39C tox: p53 null cell cytotoxicity, nonpermissive temperature; H1299 p53-null (neo) cells, 39C, ATPlite viability, 24 h; Potency, µM (series often up to 46.1 µM), for inactives: at the highest dose activity, negative = cell killing, usual class: cytotoxic; 55,000 tested, 0.97% active; AID 904;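 note: potency is the fitted concentration of half-maximal effect; 0% = DMSO only and -100% = full killing by 100 µM tamoxifen; nearly all actives have a fitted effect of over 50% in size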
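Luminescent ATP signal reported cell survival after H1299 lines (neo, p53 null; or p53 A138V) received up to 46 uM compound and 24 hr incubation at 39C.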
OvCa metastasis: ovarian cancer metastasis inhibition, 3D TME model | SKOV3ip1-GFP adhesion/invasion on 3D omental model, fluorescence | Potency, µM (top dose mostly 45.8 µM), without a hit: top-dose activity change, negative = inhibition, hits mostly inhibitors | 46,000 tested, 0.1% active | AID 1963576;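 note: potency is the fitted concentration of half-maximal effect; plate controls were DMSO wells for no effect and tomatine positive control wells for full effect; nearly all actives have a fitted effect of over 65% in size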
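Primary human omental fibroblast/mesothelial 3D culture pre-formed 48 h. SKOV3ip1-GFP cells added with compounds (0.36-46 umol/L), incubated 2 h RT/16 h 37 C, fixed; GFP cells quantified at 488/509 nm.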
p53null 32C tox: kills p53 null cells at the permissive temperature; H1299-neo p53 null cells, ATP luminescence, 24 h, 32C; Potency, µM (series often up to 46.1 µM), without a hit: top-dose activity change, negative = cytotoxicity, actives largely listed as cytotoxic; 55,000 tested, 0.62% active; AID 903;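 note: potency is the fitted concentration of half-maximal effect; 0% = DMSO only and -100% = full killing by 100 µM tamoxifen; nearly all actives have a fitted effect of over 55% in size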
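Luminescent ATP readout gave cell viability of p53-null H1299-neo cells after a 24 h compound exposure at the permissive 32C. Titrations ran up to 46 uM, and AC50s were fitted with the standard Hill equation.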
DYRK1A inh: inhibitors of human DYRK1A kinase | shares compounds with NTMT1 inh | recombinant DYRK1A, Kinase-Glo ATP depletion luminescence | Potency, µM (series often up to 76.9 µM), inactives show top-dose activity change, negative = inhibition, hits mostly inhibitors | 100 tested, 80% active | AID 2705
CLK4 inh: CLK4 kinase inhibition, SAR round 2. Potency, µM (highest dose often 76.9 µM), for the others: at the highest dose activity, negative = inhibition, actives largely listed as inhibitors. AID 493204. shares compounds with NTMT1 inh. recombinant Clk4, Kinase-Glo ATP luminescence, 4.5 h. 90 tested, 90% active
USP2a K63: USP2a inhibition confirmed on K63 diubiquitin; shares compounds with NTMT1 inh; USP2 cleavage of DiUb K63-3IQF, fluorescence kinetic; Potency, µM (doses to about 57.5 µM), inactives show top-dose activity change, negative = inhibition, most hits filed as inhibitors; 30 tested, 80% active; AID 652172
Casp6 inh: caspase-6 inhibition, USP2a inhibitor counterscreen. shares compounds with NTMT1 inh. Caspase 6 enzyme, Caspase-Glo 6 luminescence. activity change, negative = inhibition, % at 46.1 µM. 30 tested, under 10 active. AID 652277
Target sequence (P55212 whole entry, looked up): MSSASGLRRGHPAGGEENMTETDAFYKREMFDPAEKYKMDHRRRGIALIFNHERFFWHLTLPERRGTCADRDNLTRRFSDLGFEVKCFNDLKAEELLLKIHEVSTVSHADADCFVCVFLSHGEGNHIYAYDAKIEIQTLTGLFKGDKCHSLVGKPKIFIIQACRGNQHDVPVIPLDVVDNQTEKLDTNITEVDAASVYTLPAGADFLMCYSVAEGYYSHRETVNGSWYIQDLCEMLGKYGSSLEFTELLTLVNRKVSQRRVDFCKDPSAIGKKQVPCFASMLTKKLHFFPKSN
* marks the source's active call; other numbers are inactive results; i = inactive; ? = inconclusive; · = not tested or not shown; [ ] = another dose, or the depositor's remark. This is a sample that favours compounds with a hit; in the whole collection about 4% have one here. Unless noted, calls come from the whole dose curve; as a rule, active = well fitted curve in the direction sought with a large enough effect; inconclusive = small, poorly fitted or top-dose-only effect, or another doubt; inactive = no such curve, though single readings can be large; an effect the other way counts as inactive or inconclusive.

SMILES	DRV1 agonist	GALC G270D up	NTMT1 inh	p53null 39C tox	OvCa metastasis	p53null 32C tox	DYRK1A inh	others
Cc1cc(N2CCC(C)CC2)nc2ccc(NC(=O)CCC(=O)N3CCN(c4cccc(C(F)(F)F)c4)CC3)cc12	-8	i	0%	11%	-7%	-4%	·
COc1cc(OC)cc(C(=O)NCC(c2cccs2)S(=O)(=O)c2ccc(F)c(C)c2)c1 (stereo unspecified)	-12	i	13%	-6%	-4%	-2%	·
Cc1cccc(C)c1NC(=O)CN1C(=O)c2ccccc2Sc2ncccc21	0	i	-3%	-4%	i	0%	·
Nc1ncnc2c1ncn2CCNCCCCCO	·	·	1%[57.5 µM]	·	·	·	·
CNc1oc(-c2cccc(Cl)c2)nc1C#N	·	·	-3%	·	·	·	·
CCOC(=O)c1ccoc1-c1ccc2ncnc(NCc3ncc[nH]3)c2c1	·	·	10%	·	·	·	?
Cc1occc1-c1ccc2ncnc(NCc3ncc[nH]3)c2c1	·	·	-12%	·	·	·	2.3µM*
Cn1cc(S(=O)(=O)c2ccc(Cl)cc2)c2cccc(N3CCNCC3)c21	·	·	0%[57.5 µM]	·	·	·	·
O=C(Nc1ccc(F)cc1F)N1CCN(c2ccc(Cl)c(Cl)c2)CC1	28	i	1%	?	-29%	-28%	·
c1c[nH]c(CNc2ncnc3ccc(-c4ccoc4)cc23)n1	·	·	2%	·	·	·	9.2µM*
Cc1ccc(-c2cc(C(=O)Nc3ccc(-n4cccn4)cc3)c3ccccc3n2)cc1C	·	·	-12%	·	·	·	·	USP2a K63=8.6µM*;Casp6 inh=-7
CC(=O)Nc1sc2c(c1-c1ccc(C#N)cc1)CCNC2	·	·	-3%	·	·	·	·
Cc1nc(CNc2ncnc3ccc(-c4ccoc4)cc23)cs1	·	·	?	·	·	·	3.7µM*
Cc1ccc(CNc2ncnc3ccc(-c4ccoc4C)cc23)o1	·	·	?	·	·	·	4.6µM*
CC(C)Oc1ccc(-c2csc(N3CCC(C(N)=O)CC3)n2)cc1	·	·	-3%	·	·	·	·
COc1cccc(Nc2ncc3ncc(=O)n(C)c3n2)c1	·	·	·	·	·	·	·	CLK4 inh=0.92µM*
COc1cccc(Nc2ncc3nc(-c4cn(C)c5ccccc45)c(=O)n(CCC#N)c3n2)c1	·	·	·	·	·	·	·	CLK4 inh=?
